# Rows were chosen to be rich in hits. Some 15% of all compounds tested hit in one or more screens of this group.
# Pf growth 48h: inhibits P. falciparum growth in the first generation, 48 h; 310,000 tested, 5.9% active; P. falciparum luciferase growth in erythrocytes, 48 h; AID 504832; Potency, µM (doses to about 28.7 µM), for inactives: top-dose activity change, negative = inhibition, usual class: inhibitors; note: potency is the fitted concentration of half-maximal effect; % is set by controls: 0 for no effect and ±100 for the full control effect
#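 Parasite viability was followed by luminescence of a genomically integrated firefly luciferase. Cultures held 0.1% parasitemia at 2% hematocrit (final), incubated under 5% CO2 at 37 C.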
# HCV inh: inhibitors of hepatitis C virus infection; AID 651820; 340,000 tested, 3.4% active; Huh7.5.1 HCVcc-Cre infection, luciferase reporter, 44 h; Potency, µM (titrated, usually from 41.8 µM), without a hit: at the highest dose activity change, negative = inhibition, most hits filed as inhibitors; note: potency is the fitted concentration of half-maximal effect; % is set by controls: 0 for no effect and ±100 for the full control effect
#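 Antiviral activity was scored by luciferase reporter output from cells infected with HCVcc-Cre (~0.5 moi) in presence of compound, 44 h infection period, cells seeded 1,000/well 4 h prior.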
# HCMV inh: human cytomegalovirus inhibition; HFF cells, HCMV-luciferase reporter, 72 h; hits give low values; activity change, negative = inhibition, % at 57.5 µM; 410,000 tested, 4.5% active; AID 1259415; in the data active = activity change below about -60%; inconclusive = no clear call, values can overlap the other calls; inactive = above about -39%; note: % is set by controls: 0 for no effect and ±100 for the full control effect
#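 Inhibition of viral replication was scored as loss of reporter luminescence in HFFs infected with HCMV-luciferase (MOI 1 PFU/cell) for 72 h; compounds tested at 2 doses, normalized to buffer and Salinomycin controls.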
# SARS PLpro yeast: inhibitors of SARS-CoV papain-like protease in yeast. S. cerevisiae expressing SARS-CoV PLpro, growth rescue. Potency, µM (doses to about 32.9 µM), for the others: at the highest dose activity, positive = growth rescue, usual class: activators. 330,000 tested, 0.19% active; calls by dose curve; note: potency is the fitted concentration of half-maximal effect; 0% is about no effect; nearly all actives have a fitted effect of over 55% in size
# Sm TGR inh: inhibitors of Schistosoma mansoni thioredoxin glutathione reductase. AID 485364. Potency, µM (doses to about 114 µM), without a hit: at the highest dose activity change, negative = inhibition, usual class: inhibitors. 360,000 tested, 3% active. purified TGR, DTNB reduction, TNB absorbance 405 nm. Q962Y6; note: potency is the fitted concentration of half-maximal effect; % is set by controls: 0 for no effect and ±100 for the full control effect; nearly all actives have a fitted effect of over 60% in size
#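 TGR 20 nM + NADPH 100 uM (dispensed conc.), cpd preinc 15 min RT; start with NADPH (500 uM addition) then DTNB (15 mM addition). Kinetic TNB absorbance, 405 nm filter. Four-parameter Hill fit across titration.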
# Pf growth 96h: inhibits malaria parasite growth, 96 h | P. falciparum luciferase reporter growth, 96 h | 320,000 tested, 6.9% active | AID 504834 | Potency, µM (titrated, usually from 28.7 µM), without a hit: at the highest dose activity change, negative = inhibition, most hits filed as inhibitors; note: potency is the fitted concentration of half-maximal effect; % is set by controls: 0 for no effect and ±100 for the full control effect
#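 96 h incubation, 37 C, 5% CO2, of luciferase-reporter P. falciparum-infected RBCs (2% hematocrit, 0.05% parasitemia final) with test compounds; endpoint luminescence.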
# Numbers without * were called inactive; i = inactive; ? = inconclusive; · = not tested or not shown; + = active, no number. Unless noted, calls come from the whole dose curve; as a rule, active = well fitted curve in the direction sought with a large enough effect; inconclusive = small, poorly fitted or top-dose-only effect, or another doubt; inactive = no such curve, though single readings can be large; an effect the other way counts as inactive or inconclusive.
SMILES,Pf growth 48h,HCV inh,HCMV inh,SARS PLpro yeast,Sm TGR inh,Pf growth 96h
O=C(N[C@H](CO)Cc1ccccc1)c1ccco1,·,-6%,-24,·,·,·
C=CCNC(=S)Nc1ccc2cn[nH]c2c1,0%,4%,-25,0%,40µM*,25%
CCc1ccc(-c2nc(CSCC(=O)NC3CC3)c(C)o2)cc1,?,?,-74*,-2%,-15%,32%
COc1ccc2c(C(=O)CN(C)C3CCCCC3)c[nH]c2c1,?,0%,33,-1%,35µM*,-23%
O=C(Cn1cc(Cl)c([N+](=O)[O-])n1)NCCC1=CCCCC1,9%,-3%,?,2%,19%,?
CCCOc1ccc(N2C(=O)C3ON(c4ccccc4)C(CCC)C3C2=O)cc1 (stereo unspecified),·,13%,?,-12%,22µM*,30%
CCn1cc(C(=O)O)c(=O)c2cc(F)c(N3CCN(C(=S)NC(=O)c4ccc(F)c(F)c4)CC3)cc21,6.6µM*,14%,-28,-1%,0%,1%
COc1ccc(NS(=O)(=O)c2cccc3nonc23)c(OC)c1,?,24%,-22,8%,18µM*,?
CC(=O)N1C(=O)C(=C2C=C(C)OC(C)=C2)c2ccccc21,-1%,10µM*,103,6%,14%,?
COc1ccc(S(=O)(=O)N(Cc2ccccc2)c2ccccc2C(=O)Nc2ccccc2C(=O)NCc2ccco2)cc1,13µM*,?,?,-9%,-18%,i
CCSc1nnc(NC(=O)CCc2ccc(OC)cc2)s1,-14%,21%,4,6%,7%,22%
CCCCn1c(SCC(=O)Nc2ccc(OCC)cc2)nc2ccsc2c1=O,·,·,6,·,11%,·
COc1ccccc1N(CC(=O)Nc1ccccc1C)S(C)(=O)=O,-27%,5%,-61*,1%,0%,54%
Cc1ccc(C)n1-c1sc2c(c1C#N)CCC(C)C2 (stereo unspecified),·,-2%,?,5%,-9%,6.6µM*
COc1ccc(C(CNC(=O)c2ccc(S(=O)(=O)Nc3ccc(F)cc3)cc2)N(C)C)cc1 (stereo unspecified),?,7%,-26,-17%,4%,?
N#C/C(=C\c1ccc(Cl)cc1Cl)c1nc(-c2cccc(Cl)c2)cs1,·,·,4,·,2%,·
Cc1nc(-n2[nH]c3c(c2=O)CCCC3)[nH]c(=O)c1Cc1ccccc1,?,7.1µM*,-103*,6%,-31%,?
COC(=O)c1cccc(NC(=S)Nc2ccc(Cl)c(Cl)c2)c1,6%,?,-25,-2%,22µM*,0%
CCCOc1ccc(/C=N/Nc2ccc(C(=O)O)cc2)c(OCCC)c1,148%,-23%,84,2%,-17%,-9%
COc1cccc(C2CC(=O)Nc3c2c(=O)nc2c(C)cccn32)c1 (stereo unspecified),·,·,-20,·,0%,·
Cc1ccc(S(=O)(=O)Cc2ccc(C(=O)NCc3cccs3)o2)cc1,·,-11%,44,6%,53%,3.7µM*
Cc1cc(C)c(C)c(S(=O)(=O)NCC(=O)N2CCCC2)c1C,-13%,-21%,-15,-2%,4%,19%
CCCN(C(=O)c1cn(-c2ccccc2)nc1-c1ccc(OC)cc1)C1CCS(=O)(=O)C1 (stereo unspecified),?,0%,-3,0%,-3%,?
O=C(N/N=C/c1ccc(F)cc1)c1cc(-c2ccco2)nc2ccccc12,15%,-17%,95,-4%,11µM*,0%
Cc1cc(C(=O)Nc2nc3c(s2)CCCC3)cs1,-38%,13µM*,86,3%,-5%,-14%
SMILES,Pf growth 48h,HCV inh,HCMV inh,SARS PLpro yeast,Sm TGR inh,Pf growth 96h
Cc1cc(F)cc(-c2cc(C(=O)NCc3ccco3)[nH]n2)c1,·,·,24,·,·,·
FC(F)(F)c1cc(C(F)(F)F)c2ccc(N/N=C/c3cccc(Cl)c3)nc2n1,-12%,·,·,3%,8%,5%
Cc1ccc(-c2nnc(Nc3ccc(O)cc3)c3ccccc23)cc1S(=O)(=O)NCC1CCCO1 (stereo unspecified),·,·,-71*,·,-20%,·
c1ccc(-c2cc3c(Nc4cccnc4)nccc3[nH]2)cc1,·,·,11,·,·,·
CN(c1ccccc1)c1nc(N2CCCC2)nc(-n2ccnc2)n1,5.2µM*,?,-20,-30%,3%,?
CCCCn1c(=O)c(CCC(=O)O)nc2ccccc21,14%,4%,47,1%,-30%,?
COc1cc(C(=O)N2CCc3c([nH]c4ccccc34)C2c2ccccc2)cc(OC)c1OC (stereo unspecified),·,·,?,·,1%,·
CC(=O)N1CCN(S(=O)(=O)c2cccc(C(=O)NCCC3=CCCCC3)c2)CC1,12%,15%,4,5%,-2%,8.3µM*
CCC(C)(C)C1CCc2[nH]nc(C(=O)NCc3ccccn3)c2C1 (stereo unspecified),15µM*,-21%,?,5%,-6%,9.3µM*
O=C(CSc1nnnn1-c1ccc(Cl)cc1)N1CCNC1=O,·,-1%,-15,-2%,·,·
COc1ccc(NC(=O)Cc2ccc(Cl)c(Cl)c2)cn1,0%,-10%,1,-4%,7%,?
CC(C)[C@H](NS(=O)(=O)c1ccccc1)C(=O)Nc1nccs1,·,8%,-12,1%,·,·
CCN(CC)C(=O)CSc1nc2cc3c(cc2c(=O)n1CCCC(=O)NCCc1ccc(OC)c(OC)c1)OCO3,?,-22%,-67*,1%,-11%,-19%
COc1cccc(NC(=O)C(Nc2ccccc2)c2ccccc2F)c1 (stereo unspecified),·,·,-67*,·,·,·
O=C(Nc1ccccc1C(=O)NC(Cc1ccccc1)C(=O)NC1CCCCC1)c1ccccc1 (stereo unspecified),10µM*,-11%,?,-6%,0%,?
CCCN(C(=O)c1cc2c(=O)oc3ccccc3c2s1)c1ccc(CC)cc1,·,·,4,·,8%,·
COc1ccc(C2=CC(=O)C[C@H](c3ccc(F)cc3)C2)c(OC)c1,?,?,-4,2%,0%,?
COc1ccccc1Nc1nc(-c2sc(NC(=O)C(C)(C)C)nc2C)cs1,?,2.5µM*,-88*,-4%,1%,12µM*
CCN1C(=O)[C@H]2[C@@H](c3ccc(-c4ccc(C(C)=O)cc4)cc3)N3CCC[C@@]3(C(=O)OC)[C@H]2C1=O,?,?,-9,3%,-27%,?
COc1ccccc1CCn1cnc(-c2ccc(F)cc2F)c1CC(C)C,·,·,-84*,·,·,·

# Bioassay records: PubChem BioAssay, National Center for Advancing Translational Sciences (NCATS)
